Assay in all cases: peptide microarray binding signal (635 nm), min-max normalized on array (fraction of array maximum); higher = stronger binding
Common to all, as to details: peptide region: H3 1-13

Test [1] concerns the target T1, HaloTag-ATRX ADD domain (163-292).
T1 chain: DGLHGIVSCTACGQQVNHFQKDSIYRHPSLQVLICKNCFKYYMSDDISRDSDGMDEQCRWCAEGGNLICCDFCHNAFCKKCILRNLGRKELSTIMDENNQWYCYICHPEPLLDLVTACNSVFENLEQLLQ
Here is the method:
(§1)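 Histone 13-mer peptides were synthesized as cellulose conjugates with a C-terminal 20-atom PEG linker and printed in triplicate on nitrocellulose. The sequence given is the unmodified backbone; PTMs (Kme1/2/3, Kac, Sph/Tph, Rme/Rme2a/Rme2s, Rcit) are listed in the label and the 'peptide modifications' condition. Slides were probed at 4 °C for 1 h with biotin-labelled (HQ)5-HaloTag reader fusions (ATRX-ADD, ING2-PHD) then streptavidin-Alexa647, or with rabbit histone antibodies then anti-rabbit Alexa647. The mean 635 nm signal of the triplicate spots was scaled 0-1 between the lowest and highest values on each array.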

Test [2] has as its target HaloTag-ING2 PHD (mouse Ing2 200-280). Here is the method:
as §1

Test [3] concerns the target anti-H3K4me3 antibody ab8580. How it is done: as §1
The target of test [4] is anti-H3K9me3 antibody ab8898. How it is done:
as §1

The mark [5] stands for this setting: peptide modifications: H3K4me2 H3T6ph, binder concentration: 1:2,000 dilution.
The mark [6] stands for this setting: peptide modifications: H3K4me2 H3T6ph, binder concentration: 1:10,000 dilution.
Setting [7] is: peptide modifications: H3K4ac H3K9me1, binder concentration: 1:2,000 dilution.
[8] abbreviates: peptide modifications: H3K4ac H3K9me1, binder concentration: 1:10,000 dilution.
Setting [9] is: peptide modifications: H3K4me1, binder concentration: 1:2,000 dilution.
The mark [10] stands for this setting: peptide modifications: H3K4me1, binder concentration: 1:10,000 dilution.
Where [11] appears, read: peptide modifications: H3K4ac H3T6ph, binder concentration: 1:2,000 dilution.
The mark [12] stands for this setting: peptide modifications: H3K4ac H3T6ph, binder concentration: 1:10,000 dilution.
Setting [13] is: peptide modifications: H3K4me1 H3K9ac, binder concentration: 1:2,000 dilution.
Where [14] appears, read: peptide modifications: H3K4me1 H3K9ac, binder concentration: 1:10,000 dilution.

± gives the standard deviation.

With ARTKQTARKSTGG [H3 1-13 A R T Kme2 Q Tph A R K S T G G], the “peptide microarray binding signal” value came out at 0.00636 ± 7.4e-05 in test [1] (peptide modifications: H3K4me2 H3T6ph, binder concentration: 50 nM); 0.0142 ± 0.0017 in test [1] (peptide modifications: H3K4me2 H3T6ph, binder concentration: 500 nM); 0.139 ± 0.025 in test [2] (peptide modifications: H3K4me2 H3T6ph, binder concentration: 10 nM); 0.385 ± 0.012 in test [2] (peptide modifications: H3K4me2 H3T6ph, binder concentration: 100 nM); 0.0372 ± 0.011 in test [3] (setting [5]); 0.0131 ± 0.0018 in test [3] (setting [6]). For the same molecule, the “peptide microarray binding signal” value turned out to be 0.00426 ± 0.0013 in test [4] (setting [5]) and 0.00271 ± 0.00042 in test [4] (setting [6]).
As for ARTKQTARKSTGG [H3 1-13 A R T Kac Q T A R Kme S T G G], the “peptide microarray binding signal” value in test [1] (peptide modifications: H3K4ac H3K9me1, binder concentration: 50 nM) came out at 0.00809 ± 0.00079; in test [1] (peptide modifications: H3K4ac H3K9me1, binder concentration: 500 nM) it was 0.0149 ± 0.0037; in test [2] (peptide modifications: H3K4ac H3K9me1, binder concentration: 10 nM), 0.0703 ± 0.011; in test [2] (peptide modifications: H3K4ac H3K9me1, binder concentration: 100 nM) it was 0.1 ± 0.035; in test [3] (setting [7]) it was 0.00664 ± 0.0014; in test [3] (setting [8]), 0.0205 ± 0.012. For the same molecule, the “peptide microarray binding signal” value in test [4] (setting [7]) was found to be 0.00574 ± 0.00077; in test [4] (setting [8]), 0.00565 ± 0.00024.
As for ARTKQTARKSTGG [H3 1-13 A R T Kme Q T A R K S T G G], the “peptide microarray binding signal” value in test [1] (peptide modifications: H3K4me1, binder concentration: 50 nM) amounted to 0.00755 ± 0.00014; in test [1] (peptide modifications: H3K4me1, binder concentration: 500 nM), 0.0155 ± 0.00093; in test [2] (peptide modifications: H3K4me1, binder concentration: 10 nM) it was 0.0269 ± 0.0015; in test [2] (peptide modifications: H3K4me1, binder concentration: 100 nM), 0.112 ± 0.035; in test [3] (setting [9]) it was 0.0156 ± 0.0047; in test [3] (setting [10]) it was 0.0142 ± 0.0025. In addition, the “peptide microarray binding signal” value is 0.00231 ± 0.00034 in test [4] (setting [9]) and 0.00173 ± 1.7e-05 in test [4] (setting [10]).
Take ARTKQTARKSTGG [H3 1-13 A R T Kac Q Tph A R K S T G G]: the “peptide microarray binding signal” value in test [1] (peptide modifications: H3K4ac H3T6ph, binder concentration: 50 nM) came out at 0.00693 ± 0.00026; in test [1] (peptide modifications: H3K4ac H3T6ph, binder concentration: 500 nM), 0.0116 ± 0.0014; in test [2] (peptide modifications: H3K4ac H3T6ph, binder concentration: 10 nM) it was 0.0574 ± 0.0059; in test [2] (peptide modifications: H3K4ac H3T6ph, binder concentration: 100 nM), 0.0396 ± 0.0055; in test [3] (setting [11]), 0.00242 ± 0.00029; in test [3] (setting [12]), 0.00417 ± 0.00026. The entries for the “peptide microarray binding signal” value in test [4] (setting [11]) and in test [4] (setting [12]) were 0.0013 ± 0.00014 and 0.000923 ± 9.6e-06, respectively.
As for ARTKQTARKSTGG [H3 1-13 A R T Kme Q T A R Kac S T G G], the “peptide microarray binding signal” value in test [1] (peptide modifications: H3K4me1 H3K9ac, binder concentration: 50 nM) was 0.0172 ± 0.00082; in test [1] (peptide modifications: H3K4me1 H3K9ac, binder concentration: 500 nM), 0.0329 ± 0.0029; in test [2] (peptide modifications: H3K4me1 H3K9ac, binder concentration: 10 nM) it was 0.758 ± 0.07; in test [2] (peptide modifications: H3K4me1 H3K9ac, binder concentration: 100 nM), 0.727 ± 0.11; in test [3] (setting [13]), 0.27 ± 0.033; in test [3] (setting [14]), 0.157 ± 0.018. Also, the “peptide microarray binding signal” value worked out at 0.00678 ± 0.00086 in test [4] (setting [13]) and 0.00634 ± 0.00026 in test [4] (setting [14]).

Values taken from the supplement of paper PMC4022240.
